Our source for the Potency, max response and outcome values is PubChem BioAssay (NCATS).

One test relates to C33A. As to the kind of experiment: Primary qHTS to identify gynecologic anti-cancer compounds using libraries of approved drugs and bioactive compounds (AID 1345084). Further: nearly all actives have a fitted effect of over 55% in size. Further: potency means the concentration at half of the fitted maximal effect. Conditions: Gynecologic cancer cell panel viability, ATPlite luminescence, 48 h; series mostly up to 57.5 µM. Put shortly: (§1)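 Cell viability after 48 h drug treatment, ATPlite luminescence readout; five doses.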
For orientation: qHTS replaces the single test concentration by a dilution series.

In another test the test system is CAOV3. The test is described as above. As to conditions: Gynecologic cancer cell panel viability, ATPlite luminescence, 48 h; series mostly up to 57.5 µM. Put shortly: as §1
The next test has as its system CASKI. The description is as above. Conditions: Gynecologic cancer cell panel viability, ATPlite luminescence, 48 h; series mostly up to 57.5 µM. Put shortly: as §1
The test system of a further test is Es-2. The description is as above. As to conditions: Gynecologic cancer cell panel viability, ATPlite luminescence, 48 h; series mostly up to 57.5 µM. Summed up:
as §1
For orientation: Cellular ATP, detected with luciferase, serves as a proxy for viable cell number.

The next test deals with HeLa. The description is as above. Conditions: Gynecologic cancer cell panel viability, ATPlite luminescence, 48 h; series mostly up to 57.5 µM. Put shortly: as §1
The test system of the next test is Hek293T. The description is as above. As to conditions: Gynecologic cancer cell panel viability, ATPlite luminescence, 48 h, control line for the selectivity index; series mostly up to 57.5 µM. Summed up:
as §1

In a further test the test system is JEG-3. Described as above. Conditions: Gynecologic cancer cell panel viability, ATPlite luminescence, 48 h; series mostly up to 57.5 µM. Put shortly: as §1
The next test has as its system OV90. Described as above. As to conditions: Gynecologic cancer cell panel viability, ATPlite luminescence, 48 h; series mostly up to 57.5 µM. Summed up: as §1
In a further test the test system is PA-1. The test is described as above. As to conditions: Gynecologic cancer cell panel viability, ATPlite luminescence, 48 h; series mostly up to 57.5 µM. Summed up: as §1
The subject of the next test is SKOV3. The test is described as above. As to conditions: Gynecologic cancer cell panel viability, ATPlite luminescence, 48 h; series mostly up to 57.5 µM. Put shortly: as §1
The next test deals with Tov-21-G. The test is described as above. As to conditions: Gynecologic cancer cell panel viability, ATPlite luminescence, 48 h; series mostly up to 57.5 µM. Summed up:
as §1

The next test deals with Tov112D. The description is as above. As to conditions: Gynecologic cancer cell panel viability, ATPlite luminescence, 48 h; series mostly up to 57.5 µM. Summed up:
as §1

The test system of a further test is WaGa. As to the kind of experiment: qHTS assay to identify novel small-molecules to repurpose for Merkel cell carcinoma treatment (AID 1296009). Further: nearly all actives have a fitted effect of over 60% in size. Further: potency means the concentration at half of the fitted maximal effect. As to conditions: MCC and control cell lines, CellTiter-Glo viability, 72 h; series mostly up to 46 µM. Put shortly: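 Cells exposed to NPC (8-point) and MIPE (11-point) compound dilutions for 72 hr at 37 degree celsius; viability read by CellTiter-Glo luminescence, normalized to no-cell and DMSO in-plate controls.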

Test [1] can be described thus: Drug repurposing screens with cells derived from glioblastoma tumor samples (AID 1345199). Further: on the % scale 0 is the no-effect control and ±100 the full control effect; nearly all actives have a fitted effect of over 40% in size. As to conditions: GBM patient neurospheres viability, ATP luminescence, 48 h; Potency: tumour line A unless noted; series mostly up to 45.9 µM. Summed up: (§2)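 Four patient lines of CD133+ GBM neurospheres were screened at several concentrations; hits were retested in those lines plus three slower-growing GBM lines, using 48-hour treatment and ATP-based viability.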

A further test concerns astro. The description is as above. As to conditions: viability, ATP luminescence, 48 h; series mostly up to 45.9 µM. Summed up: as §2
Test [2] deals with Nuclear receptor subfamily 1 group I member 2 (Rattus norvegicus) (UniProt Q9R1A7). As to the kind of experiment: qHTS assay for small molecule activators of the rat pregnane X receptor (rPXR) signaling pathway (AID 651751; call rule not given here; further: 0% is about no effect). As to conditions: rPXR reporter cells, luciferase (One-Glo), 24 h.
A short description of test [3]: qHTS assay for small molecule activators of the human pregnane X receptor (PXR) signaling pathway (AID 720659; call rule not given here; further: 0% is about no effect).
Test [4] is described as follows: qHTS assay to identify inhibitors of the type 1 interferon - major histocompatibility complex class I in skeletal muscle: Counter screen cell viability and HiBit confirmation (AID 1347412). Further: potency means the concentration at half of the fitted maximal effect; nearly all actives have a fitted effect of over 60% in size. As to conditions: iHSKM muscle cells + IFN-b, HiBiT or CellTiter-Glo, 24 h. Put shortly: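 Duplicate plates, pinned identically: one read for HiBiT-tagged endogenous HLA-B luminescence, the other for ATP-content viability via CellTiter Glo. Cells were genome-engineered human myoblasts given 4 ng/ml IFN-b; compounds 12-pt, 1:3 from 46 uM final; 24 hr exposure.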

Where “and” joins values, the source holds several entries; their conditions need not be identical. Equal values may be shown once. Values without a mark were called inactive. Inconclusive results are not listed. Calls of active or inactive are those of the source. Unless noted, the call rests on the fitted dose curve; in most records, active means well fitted curve in the direction sought with a large enough effect; inconclusive means small, poorly fitted or top-dose-only effect, or another doubt; inactive means no such curve, though single readings can be large; an effect the other way counts as inactive or inconclusive.

Nuclear receptor subfamily 1 group I member 2 (Rattus norvegicus), sequence (Q9R1A7 whole entry, looked up): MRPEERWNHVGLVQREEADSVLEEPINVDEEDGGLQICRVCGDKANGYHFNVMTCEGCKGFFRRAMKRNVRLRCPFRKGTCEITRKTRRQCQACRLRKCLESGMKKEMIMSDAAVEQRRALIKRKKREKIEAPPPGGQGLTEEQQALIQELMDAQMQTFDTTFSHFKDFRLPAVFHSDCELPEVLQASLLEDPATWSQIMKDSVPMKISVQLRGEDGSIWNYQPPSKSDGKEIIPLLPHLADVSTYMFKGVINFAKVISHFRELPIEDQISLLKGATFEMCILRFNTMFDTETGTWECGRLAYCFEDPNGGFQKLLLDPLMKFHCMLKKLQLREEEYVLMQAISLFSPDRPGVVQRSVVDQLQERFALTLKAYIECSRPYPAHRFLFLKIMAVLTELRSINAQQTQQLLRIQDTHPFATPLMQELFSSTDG

Turning to `Cc1ccccc1-n1c(Cn2cnc3c(N)ncnc32)nc2cccc(C)c2c1=O`, the Potency result with C33A, in the test with CAOV3, in the test with CASKI, in the test with Es-2, in the test on HeLa and in the test on Hek293T was “inactive” in each case. For the same molecule, the Potency entry in the test on JEG-3, in the test with OV90, with PA-1, with SKOV3, in the test on Tov-21-G and with Tov112D was “inactive” throughout.

As for `CN1CCN(c2ccc([N+](=O)[O-])c3no[n+]([O-])c23)CC1`, the Potency result with C33A, with CAOV3, in the test on CASKI, with Es-2, in the test with HeLa and with Hek293T was “inactive” in each case. The Potency entry in the test with JEG-3, in the test on OV90, in the test with PA-1, in the test on SKOV3, in the test on Tov-21-G and in the test on Tov112D was “inactive” each time.

Take `Cc1ccc(Cl)c(O)c1`: the Potency result in the test with WaGa, in the test with C33A, in the test on CASKI, with Es-2, in the test with HeLa and with Hek293T was “inactive” throughout. Moreover, the Potency entry with JEG-3, in the test on OV90, in the test with PA-1, with SKOV3, with Tov-21-G and in the test with Tov112D was “inactive” in each case. Further, the Potency entry (in [1]; with astro) was “inactive” each time.

Take `CCOCCOC(C)=O`: the Potency result in the test with WaGa, in the test on C33A, with CASKI, in the test on Es-2, in the test with HeLa and in the test on JEG-3 was “inactive” each time. For the same molecule, the Potency entry (with OV90; in the test on SKOV3; in the test with Tov-21-G; in the test with Tov112D; in test [1]; in the test on astro) was “inactive” in each case. The max response in test [2] is -2.9%. Also, the outcome in test [3] was inactive.

For the molecule `CC(=O)NCCc1c[nH]c2ccccc12`, the Potency entry in the test with C33A, in the test on CAOV3, in the test on CASKI, in the test with Es-2, in the test on HeLa and in the test with Hek293T was “inactive” each time. Besides, the Potency entry with JEG-3, with OV90, in the test on PA-1, in the test with SKOV3, in the test with Tov-21-G and in the test with Tov112D was “inactive” in each case.

In the case of `O=c1[nH]c2ccc(Cl)cc2c(N[C@@H]2CN3CCC2CC3)c1-c1nc2ccccc2[nH]1`, the Potency is 1.48 µM (active) in the test with WaGa; 10 µM (active) in the test with CASKI; 0.447 µM (active) in the test with Es-2; 3.16 µM (active) in the test with HeLa; 5.01 µM (active) with OV90; 2.24 µM (active) in the test with PA-1. Moreover, the Potency in the test with Tov112D is 25.1 µM (active); in test [4] (HiBiT) it was 3.52 µM (active); in test [4] (Viability), 17.6 µM (active). Further, the Potency result in the test on C33A is “inactive”.

Turning to `Nc1ccc(Sc2ccc(N)cc2)cc1`, the Potency entry in the test with WaGa, in the test with C33A, with CAOV3, in the test with CASKI, with Es-2 and in the test on HeLa was “inactive” throughout. In addition, the Potency result in the test on Hek293T, in the test with JEG-3, in the test on SKOV3, with Tov-21-G, in the test with Tov112D and with astro was “inactive” each time. The max response in test [2] is 10.3% and 6.87%.

In the case of `CC1(C)CC/C(=C/c2ccc(Cl)cc2)C1(O)Cn1cncn1` (stereo unspecified), the Potency entry in the test with C33A, in the test with CAOV3, with CASKI, in the test on Es-2, with HeLa and in the test on Hek293T was “inactive” each time. Further, the Potency result in the test on JEG-3, with PA-1, in the test on SKOV3, with Tov-21-G, in the test on Tov112D and with astro was “inactive” throughout.

With `CC(Cc1ccc(O)cc1)NCC(O)c1cc(O)cc(O)c1` (stereo unspecified), the Potency entry in the test on WaGa, in the test with CAOV3, in the test on CASKI, in the test on Es-2, in the test with HeLa and in the test on Hek293T was “inactive” throughout. The Potency result (in the test on JEG-3; with PA-1; in the test on SKOV3; in the test on Tov-21-G; in the test with Tov112D; in [1]) was “inactive” throughout. The Potency result in the test with astro was “inactive”.

For `CCCCCCCCCC(CC)c1ccc(S(=O)(=O)O)cc1` (stereo unspecified), the Potency result with WaGa, in the test on C33A, with CAOV3, in the test with CASKI, with HeLa and with Hek293T was “inactive” throughout. Also, the Potency result (in the test on JEG-3; in the test on PA-1; with Tov-21-G; in the test on Tov112D; in test [1]; in the test with astro) was “inactive” each time. Also, in test [2], the max response is 0.683% and -5.48%.

Consider `C[C@]12CC[C@@H]3[C@@H](CCC4=CC(=O)CC[C@@H]43)[C@@H]1CC[C@@H]2OC(=O)CCc1ccccc1`, for which the Potency result in the test with WaGa and in the test with astro was “inactive” throughout.

As to `COC1=C[C@@H]2[C@@H]3Cc4ccc(OC)c(O)c4[C@]2(CCN3C)CC1=O`, the Potency entry with C33A, with CAOV3, in the test with CASKI, in the test on Es-2, with HeLa and with Hek293T was “inactive” in each case. The Potency result with JEG-3, in the test on OV90, in the test with PA-1, in the test with SKOV3, in the test on Tov-21-G and in the test on Tov112D was “inactive” throughout.

On to `O=C(O)COc1nc(Cl)c(Cl)cc1Cl`, for which the Potency result in the test on WaGa, in the test on C33A, in the test on CASKI, in the test with Es-2, in the test with HeLa and with Hek293T was “inactive” each time. Further, the Potency entry in the test with JEG-3, in the test on OV90, in the test with PA-1, with SKOV3, in the test on Tov-21-G and in the test on Tov112D was “inactive” in each case. Besides, the Potency entry (in test [1]; in the test on astro) was “inactive” throughout. Further, the max response in [2] was -1.37%.

Regarding `O=C(O)C(Cl)Cl`, the Potency result in the test with WaGa, in the test with C33A, with CAOV3, with CASKI, with Es-2 and with HeLa was “inactive” throughout. For the same molecule, the Potency result (in the test on JEG-3; in the test on OV90; in the test on PA-1; in the test with Tov-21-G; in the test with Tov112D; in test [1]) was “inactive” in each case. In the test on astro, the Potency result is “inactive”. For the same molecule, the max response in [2] is 4.19% and -3.77%. The molecule was classed as inactive in test [3].

On to `S=C(NC1CCCCC1)N1CCC(c2cnc[nH]2)CC1`, for which the Potency result in the test on C33A, in the test on CAOV3, in the test on CASKI, with Es-2, in the test with HeLa and with Hek293T was “inactive” each time. Besides, the Potency result in the test on JEG-3, in the test with OV90, in the test on PA-1, with SKOV3, with Tov-21-G and in the test with Tov112D was “inactive” each time.
